Outcome and Potency data for 1 molecule are collected here from PubChem BioAssay (NCATS).

The target in test [1] is Luciferin 4-monooxygenase (Photinus pyralis) (UniProt P08659). Put plainly: Firefly luciferase counterscreen qHTS: Assay Interference Panel against the NCATS CANVASS Library (AID 1347363). Also: series mostly up to about 57 µM. In short, it runs like this: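 Luminescence inhibition readout: compounds (11-point qHTS) sat 15 min at room temperature with substrate mix (0.013 mM luciferin and ATP), then firefly luciferase was added and signal read 5 min later.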

A short description of test [2]: KB-8-5-11 Cancer Cell Toxicity qHTS against the NCATS CANVASS Library (AID 1347364). Also: potency is read from the fitted curve at half-maximal effect; nearly all actives have a fitted effect of over 75% in size. The settings on record: KB-8-5-11 MDR cells viability, CellTiter-Glo, 72 h. The essentials:
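KB-8-5-11 cells (500/well) in DMEM + 10% FBS were exposed to compounds in an 11-point qHTS series for 72 hr at 37C, 5% CO2. Viability was read by CellTiter-Glo luminescence.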

The nature of test [3]: SDT Cancer Cell Toxicity qHTS against the NCATS CANVASS Library (AID 1347365). Also: potency is read from the fitted curve at half-maximal effect; nearly all actives have a fitted effect of over 60% in size. The settings on record: SDT dog glioma viability, ATP luminescence, 72 h. In short, it runs like this:
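SDT canine glioma cells (500 cells/well) were exposed to compounds in an 11-point series for 72 hr at 37C, 5% CO2; viability was read as ATP content by CellTiterGlo luminescence.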
Background: In qHTS, concentration-response curves come from the screen itself.

Test [4] can be described thus: qHTS for ATAD5 Agonist screened against the NCATS CANVASS Library (AID 1347367).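 Also: luciferase reporter driven by ATAD5 which rises upon DNA damage.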 The essentials: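 Luciferase reporter under ATAD5 control, stably integrated in HEK293T cells (2000/well). Compounds (11 points) incubated 16 h at 37C; viability read first by CellTiter-Fluor, then luminescence reporting ATAD5 activation. MMS positive control.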
The nature of test [5]: G06 Cancer Cell Toxicity qHTS against the NCATS CANVASS Library (AID 1347368). Also: potency is read from the fitted curve at half-maximal effect; nearly all actives have a fitted effect of over 60% in size. The settings on record: G06 dog glioma cells, viability ATP luminescence, 72 h. In short, it runs like this:
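G06 dog glioma cells seeded at 500 cells/well were exposed to compounds (11-point qHTS series) for 72 hr at 37C, 5% CO2; viability read as ATP content by CellTiterGlo luminescence.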

Test [6] can be described thus: MCF7 Cancer Cell Toxicity qHTS against the NCATS CANVASS Library (AID 1347369). Also: potency is read from the fitted curve at half-maximal effect. The settings on record: MCF7 viability, ATP luminescence (CellTiter-Glo), 72 h. The essentials: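 MCF7 cells (500/well) were exposed 72 h at 37 °C to compounds in an 11-point series. Viability was read as ATP content by CellTiterGlo luminescence.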
Test [7] can be described thus: J3T Cancer Cell Toxicity qHTS against the NCATS CANVASS Library (AID 1347371). Also: potency is read from the fitted curve at half-maximal effect. The settings on record: J3T dog glioma viability, ATP luminescence, 72 h. The essentials: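 J3T dog glioma cells (500 cells/well) were exposed to compounds in an 11-point series for 72 hr at 37C, 5% CO2. Cytotoxicity was read as ATP content by CellTiterGlo luminescence.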
The target of test [8] is Nuclear receptor subfamily 1 group I member 3 (Homo sapiens) (UniProt Q14994). The test is described as follows: qHTS for Constitutive Androstane Receptor (CAR) Antagonist screened against the NCATS CANVASS Library (AID 1347372).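 Also: cells stimulated with 50 nM CITCO agonist so inhibition reflects antagonism; series mostly up to about 46 µM.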 The essentials: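 HepG2-CYP2B6-hCAR double-stable cells plated, 4hr attach; cpd pin-transferred; CITCO 50 nM final; 24hr 37C/5% CO2; CellTiter-Fluor 1hr (fluorescence), then ONE-Glo luminescence.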

Test [9] shares this target. The test is described as follows: qHTS for Constitutive Androstane Receptor (CAR) Agonist screened against the NCATS CANVASS Library (AID 1347373).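 Also: every well also contained 1.5 µM PK11195 alongside the test compound.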 The essentials: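 HepG2 cells stably expressing hCAR and a CYP2B6-2.2kb luciferase reporter were treated for 24hr at 37C with compounds (11-point qHTS) in the presence of 1.5uM PK11195. Reporter activation was read by ONE-Glo luminescence.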

Test [10] is described as follows: 10-beta competent E. coli microbial cell viability qHTS against the NCATS CANVASS Library (AID 1347376). Also: series mostly up to about 46 µM. The essentials: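 10-beta competent E. coli (0.9 OD culture diluted to 0.2 OD) exposed to compounds in an 11-point qHTS series, incubated overnight at 37C, 5% CO2. Viability read as ATP by BacTiter-Glo luminescence after 20 min at room temperature.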
Test [11] can be described thus: DH5-alpha competent E. coli microbial cell viability qHTS against the NCATS CANVASS Library (AID 1347377). In short, it runs like this:
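DH5-alpha E. coli suspension (0.9 OD culture diluted to 0.2 OD) exposed to compounds in an 11-point series, overnight at 37C, 5% CO2. Viability read as ATP by BacTiter-Glo luminescence after 20 min at room temperature.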

A short description of test [12]: qHTS for H2AX Agonists against the NCATS CANVASS Library (AID 1347378). Also: potency is read from the fitted curve at half-maximal effect. Particulars: CHO-K1 H2AX phosphorylation, HTRF TR-FRET, 3 h. The essentials:
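CHO-K1 cells (1000/well, overnight at 37C) exposed to compounds at several concentrations for 3 hr at 37C, 0.76% DMSO final. Lysates read by TR-FRET (phospho-H2AX S139 Eu-cryptate antibody / H2AX-d2 antibody) after 24 hr at room temperature; 665/615 nm ratio.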

Test [13] in a line: qHTS for Inflammasome Signaling Inhibitors: IL-1-beta AlphaLISA screen against the NCATS CANVASS Library (AID 1347379).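 Also: human THP-1 cells primed with LPS then triggered with ATP; secreted IL-1B measured as AlphaLISA emission at 615 nm; potency is read from the fitted curve at half-maximal effect.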 Particulars: THP-1 LPS/ATP, IL-1B AlphaLISA secretion, 16 h. In short, it runs like this:
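Human THP-1 cells were pretreated 1 hr at 37 °C with compounds (up to 57.5 uM final), then stimulated with LPS (250 ng/mL final) and ATP (1.25 mM final). Secreted IL-1B was read by AlphaLISA after 16 hr.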

A short description of test [14]: Inflammasome Signaling qHTS Counterscreen: IL-1-beta AlphaLISA counterscreen against the NCATS CANVASS Library (AID 1347381).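 Also: cell-free check with purified IL-1β in medium and no THP-1 cells; series mostly up to about 57 µM.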 In short, it runs like this:
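To flag interference with the AlphaLISA read-out, a known amount of purified IL-1-beta (4 pg) replaced cell supernatant. Detection used anti-IL-1-beta acceptor beads, biotinylated antibody and streptavidin donor beads at room temperature.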

Test [15] is described as follows: qHTS assay for small molecule disruptors of mitochondrial membrane potential screened against the NCATS CANVASS Library (AID 1347389). Also: potency is read from the fitted curve at half-maximal effect; nearly all actives have a fitted effect of over 60% in size. Particulars: HepG2 mitochondrial membrane potential, m-MPI red/green ratio, 1.5 h. In short, it runs like this:
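HepG2 cells (2,000/well) were plated overnight at 37C, exposed to compound for 1 hr at 37C/5% CO2, then loaded with Mito-MPS dye for 30 min. Depolarization was read as a drop in red (590 nm) to green (535 nm) fluorescence ratio.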

Test [16] in a line: Secretion counterscreen for inhibitors of the SERCaMP assay screened against the NCATS CANVASS Library (AID 1347390). The settings on record: SH-SY5Y constitutive GLuc secretion, luminescence, 20 h. The essentials:
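SH-SY5Y cells with constitutively secreted GLuc reporter, 1000 cells/well, treated 20 h at 37C with compounds at 0.001 - 77 uM final; secreted luciferase read as luminescence after coelenterazine; Brefeldin A as positive control.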
In general terms: A counterscreen serves to expose hits that act by an unwanted route or on another target.

The nature of test [17]: qHTS for activators of Nrf2/ARE signaling pathway screened against the NCATS CANVASS Library (AID 1347391). Also: potency is read from the fitted curve at half-maximal effect; nearly all actives have a fitted effect of over 60% in size. Particulars: ARE-bla HepG2, beta-lactamase reporter, 16 h. The essentials:
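ARE-bla HepG2 beta-lactamase reporter cells, 2000 cells/well, were preincubated 5 h, then exposed to compounds (11-point series) for 16 h at 37C. CCF4 fluorescence (ex 405, em 460/530 nm) after 2 h at room temperature.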

Test [18] can be described thus: qHTS for inhibitors of ER calcium dysfunction: SERCaMP assay screened against the NCATS CANVASS Library (AID 1347393). Also: potency is read from the fitted curve at half-maximal effect; nearly all actives have a fitted effect of over 40% in size. The settings on record: SH-SY5Y GLuc-SERCaMP (Gaussia luciferase released on ER calcium loss) secretion, thapsigargin, luminescence. The essentials:
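Thapsigargin-induced ER calcium depletion drives GLuc-SERCaMP secretion from SH-SY5Y cells; compounds given 16 h beforehand were scored by lowered coelenterazine luminescence after 4 h challenge.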

Test [19] is described as follows: Vero-766 cells viability qHTS against the NCATS CANVASS Library: Counterscreen for Zika virus inhibition assay (AID 1347394). The settings on record: Vero 766 viability, CellTiter-Glo luminescence, 72 h. In short, it runs like this:
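Vero 766 cells (1000/well), without Zika virus, were exposed to compounds for 72 h at 37C. Viability was measured by CellTiter Glo luminescence. Media-only wells served as 100% inhibition.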

The nature of test [20]: qHTS for inhibitors of Wild type Zika virus screened against the NCATS CANVASS Library (AID 1347396).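 Also: ATP luminescence of surviving cells so rescue from viral cell killing; series mostly up to about 46 µM.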 In short, it runs like this: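 Using ATP-based luminescence (CellTiter Glo), this screen scores rescue of Vero 766 cells from wild-type Zika killing at 72 h post-infection. Compounds are tested in a concentration series.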

Results filed as inconclusive are left out. Active and inactive are the calls of the source. Calls follow the shape of the dose curve; as a rule, active = well fitted curve in the direction sought with a large enough effect; inconclusive = small, poorly fitted or top-dose-only effect, or another doubt; inactive = no such curve, though single readings can be large; an effect the other way counts as inactive or inconclusive.

Sequence of Nuclear receptor subfamily 1 group I member 3 (Homo sapiens) (Q14994 whole entry, looked up): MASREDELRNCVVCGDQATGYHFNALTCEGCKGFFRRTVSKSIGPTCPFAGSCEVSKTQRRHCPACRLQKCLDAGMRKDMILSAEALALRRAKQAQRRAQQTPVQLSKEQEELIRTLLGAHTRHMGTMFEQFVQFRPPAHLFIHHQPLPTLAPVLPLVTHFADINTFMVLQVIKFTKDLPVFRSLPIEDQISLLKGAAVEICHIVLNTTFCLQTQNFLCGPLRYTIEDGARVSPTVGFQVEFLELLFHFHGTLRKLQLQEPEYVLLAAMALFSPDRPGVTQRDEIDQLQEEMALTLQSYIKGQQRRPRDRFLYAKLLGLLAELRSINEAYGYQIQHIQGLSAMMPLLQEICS
Sequence of Luciferin 4-monooxygenase (Photinus pyralis) (P08659 whole entry, looked up): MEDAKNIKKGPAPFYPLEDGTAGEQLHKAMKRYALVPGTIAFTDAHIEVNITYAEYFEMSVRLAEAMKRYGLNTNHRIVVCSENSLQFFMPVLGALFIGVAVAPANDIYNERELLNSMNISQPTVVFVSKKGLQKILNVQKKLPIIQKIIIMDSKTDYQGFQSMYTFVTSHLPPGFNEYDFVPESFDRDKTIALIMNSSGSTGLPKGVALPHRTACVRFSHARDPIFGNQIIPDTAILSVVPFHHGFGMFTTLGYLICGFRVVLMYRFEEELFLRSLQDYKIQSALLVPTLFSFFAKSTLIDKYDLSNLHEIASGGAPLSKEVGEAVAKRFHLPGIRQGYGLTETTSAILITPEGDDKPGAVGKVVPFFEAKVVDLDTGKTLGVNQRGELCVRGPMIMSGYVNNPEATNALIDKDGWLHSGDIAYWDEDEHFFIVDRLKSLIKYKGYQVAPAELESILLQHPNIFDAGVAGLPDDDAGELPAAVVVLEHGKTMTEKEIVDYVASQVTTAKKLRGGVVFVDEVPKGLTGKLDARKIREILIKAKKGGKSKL

For the molecule `C=C1C(=O)O[C@H]2[C@H]1CC/C(C)=C/CC[C@@]1(C)O[C@@H]21`, the result in [1], in test [4], in [8], in [9], in [10] and in [11] was inactive. Also, the outcome in [14] and in test [20] was inactive. Also, the Potency in test [2] is 16.6 µM (active); in test [3], 8.33 µM (active); in test [5], 9.35 µM (active); in [6], 7.39 µM (active); in test [7] it was 16.6 µM (active); in [12], 4.86 µM (active). For the same molecule, the Potency is 5.44 µM (active) in test [13]; 20.9 µM (active) in [15]; 15.3 µM (active) in test [16]; 2.09 µM (active) in test [17]; 1.72 µM (active) in test [18]; 29.5 µM (active) in test [19].
